This is a sample that favours compounds with a hit; in the whole collection about 2% have one here.
CHT inh = inhibits the human high affinity choline transporter | Q9GZV3 | CHT-expressing cells, membrane potential dye, choline response; active compounds read low | B-score at 10 µM | 310,000 tested, 0.86% active | AID 488975;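 active means B-score over 3 SD under the library average, and starting fluorescence ratio not unusually high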;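 further: choline stimulus applied at its EC90 after an EC20 pre-addition; B-score computed on integrated fluorescence ratio after choline addition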
TAG inh = triacylglycerol accumulation inhibition; 230,000 tested, 0.66% active; H9c2 cells, Nile Red lipid (TAG) fluorescence; cells loaded with 200 µM oleic acid; inhibition, % at 12.5 µM; AID 651582;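 active means pattern-corrected inhibition of lipid staining of at least 50% with the nuclear-stain viability signal not falling by more than 50%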
CHT allo act = human CHT allosteric activation; 310,000 tested, 0.49% active; AID 488977; B-score at 10 µM; Q9GZV3; CHT-expressing cells, membrane potential dye, choline EC20; active compounds read high; LV-AA mutant CHT in HEK293 cells;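 active means initial fluorescence not abnormally high and integrated response B-score, plate-corrected, over 3 SD above library mean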
Kir21 inh = blocks the mouse Kir2.1 inward-rectifier potassium channel. P35561. HEK293-Kir2.1, FluxOR thallium flux fluorescence; active compounds read low. B-score at 10 µM. 310,000 tested, 0.85% active. AID 1672;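 active means fluorescence ratio B-score at or below minus 3 SD of library scores, with starting-brightness B-score within 2 SD, cut at about -4.2 in these data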;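 further: channel flux triggered by added potassium and thallium sulfate stimulus; B-score of peak minus minimum fluorescence over baseline after thallium stimulus; more negative B-score means stronger Kir2.1 block with less thallium influx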
CHT block conf = confirmation of human choline transporter CHT inhibitors | 2,400 tested, 70% active | CHT activity remaining % of control (active compounds read low), % at 10 µM | shares compounds with CHT inh | CHT-expressing cells, choline membrane potential dye; LV-to-AA substituted CHT, HEK293 cells;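 active means choline transporter activity left, mean of duplicates at 10 µM, below buffer-only control mean minus 3 SD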;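 further: depolarization triggered by choline at its EC90 following an EC20 pre-addition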
HEK293 CHT ctr = CHT inhibitor counter-screen hit in parental HEK293 cells | shares compounds with CHT inh | membrane potential dye, choline response; active = decrease or increase beyond buffer ±3SD | membrane potential ratio readout (active if shifted either direction beyond buffer ±3SD; no single direction) at 10 µM | 2,400 tested, 4% active;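 further: parental cells lack the transporter so any hit is non-specific; ratio is peak minus trough fluorescence over baseline after EC90 choline challenge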
Numbers stand for hits; 0 = inactive; - = no result shown.

SMILES	CHT inh	TAG inh	CHT allo act	Kir21 inh	CHT block conf	HEK293 CHT ctr
CC[N+]1(CC)CC2=Cc3c(ccc4ccccc34)C(C)C2C1 (stereo unspecified)	-6	0	0	0	60%	0
Cc1ccc(-c2nc(CN(Cc3c(C)nn(C)c3C)C(C)C)c(C)o2)o1	0	0	0	0	-	-
C/C(CC1CC(C)OC1=O)=N\NC(N)=S (stereo unspecified)	0	0	0	0	-	-
CCN(CC)CCCNC(=O)c1ccccc1NC(=O)C1=CSCCO1	-12	-	0	0	21%	0
CC1(C)OC1(C#N)c1ccccc1 (stereo unspecified)	-	0	-	-	-	-
Cc1onc(-c2ccccc2)c1C(=O)NC(=S)NNC(=O)c1ccco1	-7.2	0	0	0	59%	0
CCCCC(CC)C(=O)Nc1cc(C(=O)NCCC)ccc1N1CCC2(CC1)CC(c1ccccc1)=NO2 (stereo unspecified)	0	0	0	0	-	-
O=C(NCCCN1CCOCC1)c1ccc2c(=O)n(-c3ccc(F)c(Cl)c3)c(=S)[nH]c2c1	-11	-	0	0	21%	0
O=C1C(=O)N(CCN2CCOCC2)C(c2cccnc2)/C1=C(/O)c1ccccc1 (stereo unspecified)	0	-	0	0	-	-
Fc1cccc(-c2cc3nc4c(c(N5CCC6(CC5)OCCO6)n3n2)CCCC4)c1	-7.79	-	0	0	0	0
COc1cccc(CN(C)C(=O)c2cc(COc3c(F)cccc3F)on2)c1	0	0	0	0	-	-
COc1ccc(C(=O)CN2CCN(c3ccc(F)cc3)CC2)cc1	0	0	0	0	-	-
O=C(Nc1cccc([N+](=O)[O-])c1)C(=O)N1CCCCC1	-5	0	0	0	0	0
Fc1ccc(COc2ccc(/C=N/n3cnnc3)cc2)cc1	0	0	0	0	-	-
Cc1ccc(C(=O)N/C(=C\c2cccs2)C(=O)N2CCN(C)CC2)cc1C	0	0	0	0	-	-
CC(C)n1c(=S)[nH]c2cc(Cl)ccc21	-6.9	0	0	0	52%	0
Cn1ccnc1SCC(=O)Nc1ccc2nc(SCC(=O)NC3CC3)sc2c1	-16	-	0	0	21%	0
COc1ccc(C(=O)NC(=S)NNC(=O)c2ccc(C)cc2)cc1	-7.2	0	0	0	49%	0
O=C(C[C@H]1C[C@H](C(=O)N2CCCCC2)[C@@]2(CCc3ccccc3)c3[nH]c4cc(-c5ccco5)ccc4c3CCN2C1=O)NCc1ccco1	-	0	-	-	-	-
C[C@H](CO)N1C[C@H](C)[C@@H](CN(C)S(=O)(=O)c2cn(C)cn2)Oc2c(NS(=O)(=O)c3ccccc3)cccc2C1=O	-	0	-	-	-	-
Cc1occc1C(=O)NNS(=O)(=O)c1ccc(Cl)cc1	-5.45	-	0	0	27.2%	0
COc1ccc(Cl)cc1NC(=O)CN1CCCC1	0	0	0	0	-	-
O=C1Nc2cc(C(=O)NCCCN3CCCC3)ccc2S/C1=C\c1ccccc1	-11	-	0	-4.9	24%	0
CC(C)n1cc([C@@H]2C[C@H]3CN(Cc4cccc(Cl)c4)C(=O)[C@]34CCCN24)cn1	-5.3	0	0	0	0	0
Cc1ccc(-c2nc3c(Cl)cc(Cl)cc3c(=O)n2O)cc1	-5.45	-	0	0	45.8%	0
SMILES	CHT inh	TAG inh	CHT allo act	Kir21 inh	CHT block conf	HEK293 CHT ctr
COc1ccc(Nc2nc(N3CCN(C)CC3)nc3ccccc23)c(OC)c1	0	0	0	0	-	-
CC1(C)CC(=O)/C(=C(\O)CCCN2C(=O)c3ccccc3C2=O)C(=NCC(=O)O)C1	-5.4	0	0	0	0	0
O=C(O)c1cccc(CSc2ncn[nH]2)c1	-6.1	0	0	0	0	0
O=C(CCC(=O)N(CC(=O)NC1CCCCC1)CC1CCCO1)Nc1nccs1 (stereo unspecified)	0	-	0	0	-	-
COc1ccc(-c2nc(CSCC(=O)NCc3ccc4c(c3)OCO4)c(C)o2)cc1OC	0	0	0	0	-	-
CCC(C)(C)NC(=O)C(c1cccn1C)N(Cc1ccccc1)C(=O)Cn1nnc2ccccc21 (stereo unspecified)	-	0	-	0	-	-
O=C(CCNC(=O)Cn1ccc2ccccc2c1=O)NCc1ccc(F)cc1Cl	0	0	0	0	-	-
OCCCNC(=S)Nc1ccc2nc(-c3ccccn3)c(-c3ccccn3)nc2c1	0	-	0	0	-	-
CCCC(=O)Nc1c2c(nn1-c1ccc(C)cc1)CS(=O)(=O)C2	-6.1	-	0	0	0	0
CCOC(=O)c1sc(=S)n(-c2ccccc2)c1N(C(C)=O)C(C)=O	-6.23	0	0	0	65.4%	0

Screening data (PubChem BioAssay)
